The text below walks through data of ChEMBL document CHEMBL1157539, “Thousands of chemical starting points for antimalarial lead identification” (Nature, 2010).

The structures appear in SMILES notation.

Holding throughout (assay type): functional
Assay [1] concerns Plasmodium falciparum. Briefly: GSK_TCMDC: Inhibition of Plasmodium falciparum 3D7 in whole red blood cells, using parasite LDH activity as an index of growth. Test compounds present at 2uM.
Assay [2] relates to Plasmodium falciparum. Briefly: GSK_TCMDC: Inhibition of Plasmodium falciparum Dd2 in whole red blood cells, using parasite LDH activity as an index of growth. Test compounds present at 2uM.
The test system of assay [3] is HepG2. Briefly: GSK_TCMDC: Percent inhibition of human HepG2 cell line. Test compounds present at 10uM.

As to `CCCc1c(C(=O)OCC)c2cc(O)ccc2n1-c1ccc(OC)cc1`, the Inhibition is on record as 100% in assay [1], 99% in assay [2] and 0% in assay [3].
For `COc1ccc2nccc(N3CCC(CCNCc4ccc5c(n4)NC(=O)CO5)CC3)c2n1.Cl`, in that order: 100%, 72% and 19%.
For `CCN(CC)CCN(Cc1ccc(-c2ccc(C#N)cc2)cc1)C(=O)Cn1c(CCc2cccc(F)c2F)nc(=O)c2ccccc21.O=C(O)C(O)C(O)C(=O)O`, in that order: 100%, 46% and 31%.
In the same order, the values of `SC(=Nc1ccc(Cl)c(Cl)c1)NN=Cc1ccccn1` are 98%, 85% and 40%.
For the compound `Cc1cc(NCC(c2ccccc2)c2ccccc2)nc(NCc2ccc(C(F)(F)F)cc2)n1`, the results for the Inhibition in assay [1], in assay [2] and in assay [3] were 100%, 79% and 29%, respectively.
For `COc1ccc2nccc([C@@H](O)CN3CCC(NCc4nc5c(OCc6ccccc6)cccc5[nH]4)CC3)c2c1.O=C(O)C(=O)O`, in that order: 100%, 34% and 6%.
In the case of `OCCN1CCN(C(=S)NC2CCCCC2)CC1`, the results for the Inhibition in assay [1], in assay [2] and in assay [3] were 93%, 0% and 49%, respectively.
In the same order, the values of `Cc1ccc(NC(=O)c2ccc(NCCCN3CC(C)CC(C)C3)c([N+](=O)[O-])c2)cc1F` (stereo not drawn) are 100%, 85% and 18%.
As to `CCNc1cc(C(=O)N[C@@H](Cc2ccccc2)[C@H](O)CNC(C)(C)CCCC(C)C)cc(N2CCCCS2(=O)=O)c1.O=CO`, the Inhibition in assay [1] is on record as 98%; in assay [2], 98%; in assay [3] it was 5%.
As to `O=C(/C=C/c1ccc(Cl)c(Cl)c1)NC1CCC(CN2CCC(c3nc4ccccc4n3CCCO)CC2)CC1` (stereo not drawn), the Inhibition in assay [1] was 99%; in assay [2], 28%; in assay [3] it was 28%.
For the compound `CN1CCN(c2ccnc3ccc(NC(=O)Cc4ccc(-c5ccncc5)c5ccccc45)cc23)CC1`, the values for the Inhibition in assay [1], in assay [2] and in assay [3] were 100%, 100% and 32%, respectively.
With `CN(CCCCCNC(=O)/C=C/c1ccc(Cl)c(Cl)c1)CCc1c[nH]c2ccccc12`, the results for the Inhibition in assay [1], in assay [2] and in assay [3] were 91%, 18% and 40%, respectively.
For `CC(Oc1cccc(Cl)c1)C(=O)N1CCc2ccccc21` (stereo not drawn), in that order: 94%, 77% and 4%.
As for `Cc1ccc(-c2nc3cc(C(=O)NC4CCC(N5CCCc6ccc(C#N)cc6C5)CC4)ccc3[nH]2)cc1` (stereo not drawn), the Inhibition in assay [1] came out at 100%; in assay [2] it was 49%; in assay [3], 23%.
In the same order, the values of `COc1ccc(Br)cc1C1Nc2ccc3ccccc3c2C2=C1C(=O)CC(c1ccccc1)C2` (stereo not drawn) are 100%, 96% and 25%.
In the case of `O=[N+]([O-])c1cc(/C=N/Nc2nc3ccccc3[nH]2)ccc1O`, the Inhibition in assay [1] was found to be 98%; in assay [2], 14%; in assay [3], 0%.
In the same order, the values of `C=CCc1cc(Cc2cnc(N)nc2N)c2ccc(C)nc2c1OC` are 96%, 0% and 11%.
For the compound `O=C(Cc1ccccc1)NC(CCN1CCC(O)(c2cccc(C(F)(F)F)c2)CC1)c1ccc(Cl)c(Cl)c1` (stereo not drawn), the Inhibition is 96% in assay [1], 32% in assay [2] and 25% in assay [3].
In the same order, the values of `Cc1ccc(Cl)c2sc(N3CCN(C(=O)c4ccc([N+](=O)[O-])o4)CC3)nc12` are 97%, 94% and 21%.
Take `COc1ccc(-c2cc3ncn(CC(=O)N4CCN(c5cccc(OC)c5)CC4)c(=O)c3s2)cc1`: the Inhibition is given as 84% in assay [1], 26% in assay [2] and 49% in assay [3].
For `Cc1cccc2nc(-c3cccc(-c4ccc(NC(=O)C(C)CN5CCOCC5)cc4)c3)[nH]c12` (stereo not drawn), the results for the Inhibition in assay [1], in assay [2] and in assay [3] were 93%, 30% and 7%, respectively.
For `CCCn1c(Sc2ccc(C#N)c([N+](=O)[O-])c2)nnc1-c1cc(OC)cc(OC)c1`, in that order: 98%, 79% and 24%.
For `CC(C)C[C@H](Nc1ccc(C#N)c2ccccc12)C(=O)NC(C)(C)C12CC3CC(CC(C3)C1)C2.O=C(O)C(F)(F)F`, in that order: 96%, 30% and 19%.
For `CC(C)Oc1ccc(C=CC(=O)Nc2noc3ccccc23)cc1`, in that order: 96%, 95% and 2%.
Turning to `Br.CCCc1cc(C)ccc1OCCCON1C(N)=NC(N)=NC1(C)C`, the Inhibition in assay [1] stood at 97%; in assay [2] it was 97%; in assay [3], 64%.
With `CCc1cc(OC)ccc1C1CCN(CCCCNC(=O)c2ccc(NC(=O)c3ccc(Cl)cc3)cc2)CC1.Cl`, the figures for the Inhibition in assay [1], in assay [2] and in assay [3] were 95%, 61% and 23%, respectively.
For `Cc1ccoc1C(=O)Nc1cccc(-c2cccc(-c3nc4cc(C(F)(F)F)ccc4[nH]3)c2)c1`, in that order: 98%, 37% and 39%.
Take `COc1cc(C(=O)NCc2nn(CCN3CCC(N4CCCC4)CC3)cc2-c2ccc(Cl)c(Cl)c2)cc(OC)c1OC`: the figures for the Inhibition in assay [1], in assay [2] and in assay [3] were 97%, 0% and 16%, respectively.
Regarding `Cc1nc(-c2nc(NCc3ccccn3)ncc2-c2ccsc2)sc1C`, the Inhibition in assay [1] worked out at 92%; in assay [2] it was 87%; in assay [3], 0%.
In the same order, the values of `Cc1ccc(S(=O)(=O)O)cc1.N=C(N)NCCCC(=O)NCC(N)=O` are 100%, 0% and 20%.
In the same order, the values of `Nc1c(Cl)cc(C(O)CNCCCCCCCCCc2ccccn2)cc1Cl` (stereo not drawn) are 98%, 83% and 9%.
